The values below come from the supplement of paper PMC6555819.

Common to all, as to experiment: PBM binding z-score (relative to random genomic background probes); higher = stronger binding; sequences stand for … in GC…GCGATTGACAGCGTAGAATGAAGG
The subject of test [1] is PPARg:RXRa DBDmut IVT, anti-RXR (DBD mutation: RXRa K156A/R161A, NR concentration 270 nM, RXRa partner concentration 90 nM). The method in brief:
(§1)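 Random background probes are the reference for binding z-scores. These scores derive from regression-normalized fluorescence on custom Agilent 4×180K protein-binding microarrays incubated 1 h with ligand-free nuclear receptor dimers. Binding was detected with antibodies against each partner (one per run).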

Test [2] deals with PPARg:RXRa IVT, anti-PPARg (NR concentration 270 nM, RXRa partner concentration 90 nM). Summed up:
as §1

The test system of test [3] is PPARg DBDmut:RXRa IVT, anti-PPARg (DBD mutation: PPARg1 K132A/R137A, NR concentration 270 nM, RXRa partner concentration 90 nM). Summed up: as §1
The subject of test [4] is PPARg DBDmut IVT, anti-PPARg (DBD mutation: PPARg1 K132A/R137A, NR concentration 270 nM). Summed up:
as §1

Test [5] concerns PPARg homodimer (NR concentration 180 nM). Summed up:
as §1

In test [6] the test system is PXR:RXRa (NR concentration 270 nM, RXRa partner concentration 90 nM). Summed up: as §1
For test [7], the system named is PXR homodimer (NR concentration 270 nM). Summed up:
as §1

The subject of test [8] is RARa:RXR (NR concentration 270 nM, RXRa partner concentration 90 nM). Summed up:
as §1

Test [9] relates to RARa homodimer (NR concentration 270 nM). The method in brief: as §1
Test [10] concerns RARb:RXRa (NR concentration 270 nM, RXRa partner concentration 90 nM). The method in brief: as §1
The test system of test [11] is RARb homodimer (NR concentration 270 nM). The method in brief: as §1
Test [12] deals with RARg:RXRa (NR concentration 270 nM, RXRa partner concentration 90 nM). Summed up:
as §1

In test [13] the test system is RARg homodimer (NR concentration 270 nM). Summed up:
as §1

The test system of test [14] is RXRa DBDmut IVT, anti-RXR (DBD mutation: RXRa K156A/R161A, NR concentration 90 nM). Summed up:
as §1

The subject of test [15] is RXRa homodimer (NR concentration 180 nM). The method in brief:
as §1

The subject of test [16] is THRa:RXRa (NR concentration 90 nM, RXRa partner concentration 90 nM). Summed up: as §1
In test [17] the test system is THRa homodimer (NR concentration 90 nM). Summed up:
as §1

The test system of test [18] is VDR homodimer (NR concentration 270 nM). Summed up:
as §1

On to AGTCAAAGTTCATCTAGGAAACGTAAGATATGCT, for which the PBM binding z-score was determined as 0.0279 in test [1]; 2.61 in [2]; 1.09 in test [3]; 0.7 in test [4]; 2.32 in [5]; 4.53 in [6]. In addition, the PBM binding z-score amounted to 3.68 in [7]; 3.18 in test [8]; 1.09 in test [9]; 5.02 in test [10]; 3.89 in test [11]; 5.45 in [12]. Besides, the PBM binding z-score in [13] was 6.42; in test [14], 4.79; in test [15] it was 4.58; in test [16], 1.98; in test [17] it was -0.21; in test [18] it was 4.34.
For the sequence CCGACTGCGGCAGAAAGGTTACCATACCATCCGG, the PBM binding z-score in [1] is -0.1; in test [2], 0.0365; in test [3] it was -0.709; in [4] it was -0.931; in test [5], 0.55; in test [6] it was 1.05. Further, the PBM binding z-score in test [7] is -0.0131; in test [8], 1.42; in test [9] it was -0.186; in test [10], 1.29; in [11], 1.92; in [12] it was 0.857. Further, the PBM binding z-score in test [13] was 0.647; in test [14] it was -0.0879; in test [15], 1.57; in test [16] it was 1.02; in [17], 0.00107; in [18] it was -0.0446.
Turning to ACAGACAGGTGAGTGAAGCTAACTCAGCTGGACG, the PBM binding z-score was 0.196 in test [1]; 0.291 in test [2]; -0.859 in test [3]; -1.17 in [4]; -1.1 in [5]; -0.701 in [6]. Also, the PBM binding z-score in [7] is -0.552; in test [8] it was -0.839; in [9] it was -0.721; in [10] it was 0.276; in test [11], -0.638; in test [12], -0.0417. The PBM binding z-score is 0.288 in [13]; -0.672 in test [14]; -0.0844 in test [15]; -0.381 in test [16]; -1.16 in [17]; -1.08 in test [18].
Consider TCTTGTAGATCAATGGTTAAGAAAGCCGAAGCCT, for which the PBM binding z-score was 1.89 in [1]; 0.567 in [2]; 0.47 in test [3]; 0.225 in test [4]; -0.106 in [5]; 0.039 in [6]. Moreover, the PBM binding z-score was -0.283 in [7]; 0.142 in [8]; 0.324 in [9]; -0.236 in test [10]; -0.529 in [11]; -0.0652 in [12]. The PBM binding z-score in test [13] was -0.444; in [14] it was 0.768; in test [15], 0.123; in test [16], -0.193; in test [17], -0.412; in test [18] it was -0.25.
As for CCTTACGGTTCACGAGGTTATAGCACGACGAGCG, the PBM binding z-score amounted to 0.19 in [1]; 0.535 in test [2]; 0.19 in test [3]; 0.414 in [4]; 1.45 in test [5]; 3.2 in [6]. The PBM binding z-score in test [7] stood at 1.29; in [8] it was 3.8; in test [9], 1.36; in test [10] it was 1.99; in test [11] it was 2; in test [12] it was 2.73. Also, the PBM binding z-score was 1.5 in [13]; 3.15 in [14]; 4.01 in [15]; 2.8 in test [16]; 1.26 in test [17]; 3.82 in test [18].
For ATCTCTAGGTAAAGATAGTACAGTGAATGCAAAT, the PBM binding z-score stood at 1.46 in test [1]; 1.59 in [2]; 1.31 in test [3]; 1.08 in [4]; 1.02 in test [5]; 0.0817 in [6]. Besides, the PBM binding z-score is 0.418 in test [7]; 0.0539 in test [8]; 1.54 in [9]; 0.0238 in [10]; 0.0852 in test [11]; 0.268 in test [12]. Further, the PBM binding z-score in test [13] is 0.707; in [14], -0.147; in test [15], 0.301; in [16] it was 0.452; in test [17], 0.0174; in test [18], 0.54.
As to CCTTACGGGTCAAGGTTAAAGCACGGGTGGTACG, the PBM binding z-score in test [1] came to 1.83; in test [2], 3.82; in [3], 0.996; in test [4], 0.275; in [5] it was 3.27; in test [6], 3.65. In addition, the PBM binding z-score worked out at 0.419 in test [7]; 4.78 in test [8]; 1.39 in test [9]; 4.12 in test [10]; 3.57 in [11]; 5.08 in test [12]. Further, the PBM binding z-score in [13] stood at 4.78; in [14] it was 0.827; in [15], 5.39; in test [16] it was 3.06; in test [17], 1.01; in test [18], 1.43.
As for CCTTACGTGTCACTGACAGGTTATAGCATTTGGA, the PBM binding z-score was 2.18 in test [1]; 1.32 in test [2]; 0.83 in test [3]; 1.13 in test [4]; 1.53 in [5]; 0.903 in test [6]. Besides, the PBM binding z-score in test [7] was 0.611; in test [8], 1.21; in [9] it was 1.67; in [10] it was 1.19; in test [11] it was 1.37; in test [12], 1.71. For the same sequence, the PBM binding z-score was determined as 1.21 in test [13]; 0.934 in test [14]; 0.941 in test [15]; 0.816 in test [16]; 0.847 in [17]; 0.842 in test [18].
